High-throughput results from PubChem.
NS1 function inh: qHTS Assay for Inhibitors of Influenza NS1 Protein Function | Potency, µM (titrated, usually from 46.1 µM), without a hit: top-dose activity, positive = more growth | actives 0.4% (n = 270,000) | AID 2326, 2010; calls by dose curve; note: potency is the fitted concentration of half-maximal effect; actives are rising curves; nearly all actives have a fitted effect of over 50% in size
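S. cerevisiae expressing influenza A NS1, grown in glucose, washed, then diluted 1:100 into pH 6.0 -URA galactose medium with 23 nl compound. Growth recovery read as OD600; NS1-free strain serves as control.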
SARS PLP yeast: qHTS of Yeast-based Assay for SARS-CoV PLP | S. cerevisiae expressing SARS-CoV PLpro, growth rescue | Potency, µM (titrated, usually from 32.9 µM), inactives show at the top dose activity, positive = growth rescue, actives largely listed as activators | actives 0.19% (n = 330,000); calls by dose curve; note: potency is the fitted concentration of half-maximal effect; 0% is about no effect; nearly all actives have a fitted effect of over 55% in size
Shiga inhibitor: A qHTS for Small Molecule Inhibitors of Shiga Toxin; Vero cells, Shiga toxin protein synthesis inhibition reporter; inhibition, % at 38.7 µM; actives 9.2% (n = 290,000); AID 2315, 2010; in the data active = inhibition mostly above about 28%, no sharp cut-off; inactive = mostly below about 43%; note: 0% is about no effect
Pf growth 96h: Primary qHTS for delayed death inhibitors of the malarial parasite plastid, 96 hour incubation | P. falciparum luciferase reporter growth, 96 h | Potency, µM (series often up to 28.7 µM), without a hit: top-dose activity change, negative = inhibition, hits mostly inhibitors | actives 6.9% (n = 320,000); note: potency is the fitted concentration of half-maximal effect; % is set by controls: 0 for no effect and ±100 for the full control effect
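Readout is luminescence from an integrated firefly luciferase in P. falciparum. Red cells, 2% hematocrit and 0.05% parasitemia final, were cultured with compound through two parasite generations (96 hours) at 37 C, 5% CO2.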
Pf growth 48h: Primary qHTS for delayed death inhibitors of the malarial parasite plastid, 48 hour incubation | actives 5.9% (n = 310,000) | Potency, µM (highest dose often 28.7 µM), without a hit: top-dose activity change, negative = inhibition, usual class: inhibitors | P. falciparum luciferase growth in erythrocytes, 48 h; note: potency is the fitted concentration of half-maximal effect; % is set by controls: 0 for no effect and ±100 for the full control effect
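Luciferase-expressing P. falciparum in infected erythrocytes (2% hematocrit, 0.1% parasitemia final) in RPMI 1640/0.5% Albumax were exposed to compound for 48 hours at 37 C, 5% CO2; growth read as luminescence.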
CHX counter: Cycloheximide Counterscreen for Small Molecule Inhibitors of Shiga Toxin. cell reporter, cycloheximide protein synthesis inhibition counterscreen. actives 12% (n = 300,000). max response, %; in the data active = max response mostly above about 13%, no sharp cut-off; inactive = mostly below about 14%; note: read at 38.3 µM for the half of the compounds with a filed dose; 0% is about no effect
* hit, by the source's call; ? = inconclusive; · = no result shown; [ ] = another dose, or the depositor's remark. An excerpt weighted towards active compounds, which were near 21% of everything screened. Unless noted, calls come from the whole dose curve; as a rule, active = well fitted inhibition curve with a large enough effect; inconclusive = small, poorly fitted or top-dose-only effect, or another doubt; inactive = no such curve, though single readings can be large or run the other way.

SMILES	NS1 function inh	SARS PLP yeast	Shiga inhibitor	Pf growth 96h	Pf growth 48h	CHX counter
COC(=O)CSc1nc2ccc(NC(=O)CSc3nnnn3Cc3ccccc3)cc2s1	?	4%	18	?	0%	-4
O=C(NCCc1ccccc1)c1cc2ccccc2oc1=O	16%	1%	-8	9.3µM*	3%	-4
Cc1ccc(-c2cc(-c3ccc(C)cc3)[n+](-c3ccccc3)c(-c3ccc(C)cc3)c2)cc1	·	-2%	·	0.29µM*	0.29µM*	·
COc1cccc(/C=C2\Oc3cc(OCC(=O)N4CCCCC4)ccc3C2=O)c1OC	-14%	-45%	45*	?	?	15
Cc1ccc([N+](=O)[O-])cc1-c1ccc(/C=C(\C#N)c2[nH]nc(N)c2C#N)o1	?	4%	28	108%	?	20*
CCCc1cc(C(=O)NNC(=S)Nc2cccc(C)c2)cs1	-17%	-2%	40*	142%	207%	31*
O=C(CSc1ncnc2ccccc12)c1ccco1	4%	0%	57	5%	97%	25*
CCOCCCNC(=O)C(c1ccccc1)N(Cc1ccc2c(c1)OCO2)C(=O)c1ccccc1O (stereo not drawn)	·	2%	-8	?	?	-3
Cc1ccc(N/C=C2\CCCCC2=O)nc1	1%	0%	107*	?	0%	58*
Cc1ccc(C(=O)NCC(=O)OCC(=O)c2cc(C)n(Cc3ccco3)c2C)cc1	9%	-1%	-7	14%	21%	9
S=C1NC(c2ccccc2)=NCN1c1ccc(Cl)cc1	1%	22%	81	?	·	27*
CC1(C)CC2(CCO1)C(Nc1ccccc1)=NC(=S)N2c1ccccc1 (stereo not drawn)	5%	-1%	2	?	?	0
CC(NC(=O)CCNS(=O)(=O)c1ccc2c(c1)oc(=O)n2C)c1ccccc1 (stereo not drawn)	7%	4%	-7	49%	1%	-4
COC(=O)c1ccc2c(CCO)c[nH]c2c1	3%	-2%	37*	31%	141%	25*
COc1ccc(/C=N/Nc2ccccn2)c(OC)c1OC	·	-4%	74*	36%	48%	40*
COc1ccc(-c2cc3ccccc3oc2=O)cc1NC(=O)c1ccc(Br)o1	-25%	-1%	9	-2%	17%	14
Cc1nc2ccccn2c1C(=O)/C=C/c1cccc([N+](=O)[O-])c1	0%	1%	-9	?	?	1
COc1ccc(-c2nn(-c3ccccc3)cc2/C=N/Nc2ccccn2)cc1	3%	0%	-12	?	?	-3
CS(=O)(=O)c1ccc2nc(NC(=O)c3cccc(NS(=O)(=O)c4ccc(F)c(F)c4)c3)sc2c1	27%	9%	35	4%	41%	19*
CCOC(=O)C1CCN(C(=O)CN2C(=O)COc3ccc(C(C)(C)C)cc32)CC1	-4%	-3%	16	10µM*	-18%	-4
FC(F)(F)C(Cl)Br (stereo not drawn)	·	·	·	-50%	-27%	·
CSc1nsc(SCC(=O)Nc2nncs2)n1	·	4%	16	39%	1%	-5
CCOC(=O)c1c(C)n(C)c2ccc(O)c(CN3CCC(C)CC3)c12	-13%	-3%	17	10µM*	?	1
O=C1NC(c2ccccc2Cl)Nc2ccccc21 (stereo not drawn)	1%	5%	-27	3%[5.75 µM]	10%	-4
COc1cccc(CCNC(=O)CCCC(=O)c2ccccc2)c1	-1%	-2%	15	?	-10%	5
Cc1nnc(SCC(=O)O)s1	0%	2%	2	21%	38%	-2
CC(=O)Cc1nsc(NC(=O)c2ccc(-c3ccc(F)cc3)o2)n1	0%	0%	13	?	2%	16*
COc1cc(OC)cc(C(=O)NNC(=S)NCc2ccco2)c1	5%	0%	-33	?	14%	-4
